ADAM17 inh = inhibitors of human ADAM17 | P78536 | recombinant ADAM17, EDANS/DABCYL FRET peptide cleavage | hit rate 0.83% among 370,000 | inhibition, % at 6.95 µM;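 active = inhibition above the mean of compounds lying between control limits plus 3 SD, set per campaign, cut at about 8.5% in these data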;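 also: 0% = DMSO-only wells as the low control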
PLC-beta3 inh = inhibitors of human phospholipase C beta3; Purified PLC-beta3, fluorogenic substrate, fluorescence; inhibition, % at 12.2 µM; Q01970; AID 720704; hit rate 0.18% among 370,000; in the data active = inhibition above about 11%;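 also: 0% = median of compound wells on plate and 100% = full blocker control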
proKLK7 act = activates the human kallikrein-7 zymogen | activation, % at 7 µM | hit rate 0.9% among 370,000 | AID 652039 | purified proKLK7, EDANS-DABCYL substrate fluorescence; 100% is mature enzyme control, 0% vehicle | P49862;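 active = activation above the mean of all tested compounds plus 3 SD, computed per campaign excluding outliers beyond control limits, cut at about 13% in these data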
ADAM10 inh = inhibits human ADAM10. O14672. recombinant ADAM10, EDANS/DABCYL FRET peptide cleavage, 3 h. inhibition, % at 7 µM. hit rate 0.62% among 370,000;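 active = inhibition above a per-campaign cutoff equal to the mean of compounds falling between control-based bounds plus 3 SD, cut at about 20% in these data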;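 also: 0% = DMSO wells while the 100% control is not disclosed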
PLC-gamma1 inh = inhibitors of human phospholipase C gamma1; P19174; purified PLC-gamma1, fluorogenic substrate, fluorescence; inhibition, % at 12.2 µM; hit rate 0.84% among 370,000; in the data active = inhibition above about 9.5%
Target sequence (P19174 whole entry, looked up): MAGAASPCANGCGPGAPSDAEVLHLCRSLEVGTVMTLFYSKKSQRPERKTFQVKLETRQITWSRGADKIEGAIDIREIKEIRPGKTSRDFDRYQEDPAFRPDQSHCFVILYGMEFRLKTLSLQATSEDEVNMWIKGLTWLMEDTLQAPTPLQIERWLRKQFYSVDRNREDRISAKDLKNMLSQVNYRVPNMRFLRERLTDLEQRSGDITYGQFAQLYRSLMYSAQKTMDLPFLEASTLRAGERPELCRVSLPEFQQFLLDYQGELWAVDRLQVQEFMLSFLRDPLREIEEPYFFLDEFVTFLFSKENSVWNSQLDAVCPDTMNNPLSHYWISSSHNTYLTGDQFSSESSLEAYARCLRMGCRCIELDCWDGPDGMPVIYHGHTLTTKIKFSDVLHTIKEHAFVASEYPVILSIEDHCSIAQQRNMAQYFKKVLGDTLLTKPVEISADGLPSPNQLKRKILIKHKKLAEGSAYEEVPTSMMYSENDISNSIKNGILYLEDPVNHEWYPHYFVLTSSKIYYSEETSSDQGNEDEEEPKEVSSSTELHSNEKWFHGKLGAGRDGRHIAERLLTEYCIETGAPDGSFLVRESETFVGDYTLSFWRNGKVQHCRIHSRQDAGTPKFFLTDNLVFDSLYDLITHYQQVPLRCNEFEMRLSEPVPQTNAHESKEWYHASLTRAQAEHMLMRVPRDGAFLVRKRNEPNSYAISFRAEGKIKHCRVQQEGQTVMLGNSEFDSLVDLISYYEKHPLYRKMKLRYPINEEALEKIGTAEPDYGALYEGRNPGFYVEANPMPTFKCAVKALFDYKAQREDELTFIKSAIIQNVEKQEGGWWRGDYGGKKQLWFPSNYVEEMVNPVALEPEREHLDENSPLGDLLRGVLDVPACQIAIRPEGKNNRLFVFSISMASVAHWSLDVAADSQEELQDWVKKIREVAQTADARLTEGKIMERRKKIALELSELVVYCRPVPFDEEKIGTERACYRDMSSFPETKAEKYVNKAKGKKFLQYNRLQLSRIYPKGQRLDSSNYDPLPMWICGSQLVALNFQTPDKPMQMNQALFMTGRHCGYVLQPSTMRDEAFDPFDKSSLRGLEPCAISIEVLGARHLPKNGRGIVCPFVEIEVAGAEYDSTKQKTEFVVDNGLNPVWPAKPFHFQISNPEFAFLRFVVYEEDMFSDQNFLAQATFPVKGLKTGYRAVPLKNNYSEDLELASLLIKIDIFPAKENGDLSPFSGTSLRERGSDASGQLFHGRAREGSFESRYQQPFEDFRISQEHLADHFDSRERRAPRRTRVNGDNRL
proKLK7 act conf = confirmation of human kallikrein-7 zymogen activators; shares compounds with proKLK7 act; purified proKLK7, EDANS-DABCYL substrate fluorescence; scaled: vehicle 0, mature enzyme 100; activation, % at 7 µM; hit rate 68% among 3,200;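 active = activation, as change over the incubation, above the mean of all tested compounds plus 3 SD, cut at about 13% in these data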
EDANS-DABCYL int = fluorescence interference counter-screen for KLK7 activators. shares compounds with proKLK7 act. EDANS-DABCYL substrate fluorescence interference, no enzyme, 4 h; solvent 0%, active enzyme control 100%. activation, % at 7 µM. hit rate 80% among 3,200. AID 686952;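 active = activation above the all-compound mean plus 3 SD, ignoring values outside control-based bounds, cut at about 4.8% in these data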;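 also: value is the 4 h activation minus the activation read at time zero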
An asterisk follows results filed as active; i = inactive; · = no result given. Most compounds without a hit are left out; they make up all but 2.9% or so of the library.

SMILES	ADAM17 inh	PLC-beta3 inh	proKLK7 act	ADAM10 inh	PLC-gamma1 inh	proKLK7 act conf	EDANS-DABCYL int
Cc1cc(NCCCN(C)C)n2nc(-c3cccs3)cc2n1	-13	-24	2	-35	-17	·	·
C=C(C)Cn1c2ccc(NC(=O)NCc3ccc(F)cc3)cc2c(=O)n1C	i	i	30*	i	-455	10	15*
COc1ccccc1Oc1c(C)oc2c(CN3CCN(C)CC3)c(O)ccc2c1=O	i	i	77*	i	i	69*	76*
O=C(COC(=O)c1ccccc1)Nc1ccc2[nH]c(=O)[nH]c2c1	-10	-7	-1	-9	-3	·	·
COC(=O)[C@]12C[C@H](CC(=O)NCC34CC5CC(CC(C5)C3)C4)C(=O)N(Cc3ccco3)C1=C[C@H](C1CCCC1)O[C@@H]2C	6	2	1	18	0	·	·
CCN(CC)Cc1c(O)c(Cl)cc2c(C)cc(=O)oc12	i	i	53*	i	i	73*	66*
O=C1c2ccccc2NC(c2cccnc2)N1c1ccccc1F (stereo not drawn)	-377	-493	23*	i	-493	40*	32*
COCCCN1C(=O)C(CC(=O)NC2CCCCC2)CC(C(=O)N2CCCCCC2)=C1C (stereo not drawn)	-1	4	83*	7	1	0	-1
C=CC[C@@H](CC(=O)NCCO)C(=O)N[C@@H](COC(=O)[C@@H](CC=C)Cc1ccc(F)cc1)Cc1c[nH]c2ccccc12	3	-1	0	7	-2	·	·
O=c1nc2ccc(Cl)cn2c2ccc(S(=O)(=O)N3CCCCC3)cc12	-196	i	-9	i	-460	·	·
Cc1sc(-c2ccccn2)nc1OC(=O)c1ccc(F)cc1F	0	-93	14*	3	-75	23*	23*
CN1C(=O)c2cccc3c(S(=O)(=O)N4CCCC4C(=O)O)ccc1c23 (stereo not drawn)	-67	i	17*	-179	-432	42*	46*
CCn1cc(CNC(=O)CSc2nc(-c3ccc(OC)c(OC)c3)cc(C(F)(F)F)n2)c(C)n1	-119	i	21*	-414	i	4	8.2*
Cc1cccn2c(=O)c3cc(C(=O)NCC4CCCO4)c(=N)n(CC4CCCO4)c3nc12 (stereo not drawn)	i	i	145*	i	i	33*	42*
COc1cccc(/C=C/C(=O)OCCN2C(=O)c3ccccc3C2=O)c1	-5	-15	4	-12	-7	·	·
O=C(NCCCc1ccccc1)O[C@@H]1CC[C@@]23CCCN2C(=O)CCC[C@H]3C1	1	1	·	5	4	·	·
O=C(c1ccc(-c2cccc(C(F)(F)F)c2)o1)N1CCCC(C(F)(F)F)C1 (stereo not drawn)	4	-9	0	4	-1	·	·
CCN(CC)S(=O)(=O)c1ccc(-c2cn3ccccc3n2)cc1	-261	-242	11	i	-194	·	·
COc1ccc(/C=C/c2cc(C(=O)O)c3ccccc3n2)cc1	-31	i	13*	-104	i	72*	72*
Nc1ncc(-c2ccc(F)cc2)nc1N1CCN(CCO)CC1	-201	-177	24*	i	-138	8	11*
Cn1c(NC(=O)c2ccccc2)nc(Cc2ccccc2)c1-c1ccccc1	8	-9	0	8	3	·	·
Cc1ccccc1CS(=O)(=O)Cc1ccc(C(=O)Nc2ccc(F)cc2F)o1	-3	-1	0	-15	0	·	·
CC(=O)c1cnc2nc(SCc3cccc(C)c3)nn2c1C	-2	-9	0	5	-5	·	·
O=c1ccc2ccc(O)cc2o1	i	i	51*	i	i	64*	70*
CCN(CC)CCNC(=O)c1cc2c(=O)n(C)c3ccccc3c2s1	-330	-234	27*	i	-187	-10	-18
SMILES	ADAM17 inh	PLC-beta3 inh	proKLK7 act	ADAM10 inh	PLC-gamma1 inh	proKLK7 act conf	EDANS-DABCYL int
O=C1CCCN2N=C(SCC(=O)Nc3nccs3)SC2=N1	-1	4	-1	-7	-1	·	·
Cn1c(=O)c(-c2ccccc2)cc2ccccc21	-52	-12	0	-231	-12	·	·
O=C(c1ccco1)N1C(=O)c2cccc3cccc1c23	-19	-307	35*	-48	-261	87*	90*
CN(C)C(=O)c1cccc(-c2cnc3cccnn23)c1	i	i	45*	i	i	59*	59*
CC1(C)Nc2ccccc2C(=O)N1NS(=O)(=O)c1ccccc1	-249	-317	75*	i	-232	46*	42*
Nc1nc(N)c2c(ccc3nccc32)[nH]1	i	i	195*	i	i	76*	81*
CC(C)(C)NC(=O)C(c1c[nH]c2ccccc12)N(C(=O)Cn1nnc(-c2ccc(Cl)cc2)n1)c1ccccc1F (stereo not drawn)	6	0	0	10	1	·	·
CCN1CCN(c2nc(-c3ccccc3)c3ccccc3n2)CC1	-202	i	28*	i	-405	-10	-6
Nc1ccc2nc(-c3ccc(Cl)cc3)[nH]c2c1	i	i	66*	i	i	64*	66*
Cc1cccc(NC(=O)c2cc(-c3ccc(C)s3)nc3ccccc23)n1	-208	i	-92	i	i	·	·
O=C(Nc1ccccc1)C1=C[C@@H](c2ccccc2)C[C@@H](OCc2ccc(CO)cc2)O1	2	4	0	6	2	·	·
CCOc1ccc(Oc2c(Cl)cnn(Cc3cccc4ccccc34)c2=O)cc1	-6	-1	0	-1	0	·	·
COc1ccc(C2CC(c3cccs3)=Nc3ccccc3S2)cc1 (stereo not drawn)	-66	-94	40*	-201	-90	5	3
C#CCNC(=O)C[C@@H]1C(=O)N(Cc2ccc(OC)cc2)/C2=C/CCCCC[C@@]21C(=O)OCC	-5	-1	0	-6	-1	·	·
COc1cccc(-c2cc3c(c4c2ccn4C)C2CCC3C2)c1 (stereo not drawn)	-4	-42	0	-22	-26	·	·
Cc1cccn2c(=O)c3cc(C(N)=S)c(=N)n(CCCOC(C)C)c3nc12	-336	-419	46*	i	-321	5	5.7*
Cc1ccccc1CN1CCCCC(NC(=O)Nc2cccc(F)c2)C1=O (stereo not drawn)	0	3	0	14	6	·	·
CC(=O)c1cc2cc(O)ccc2o1	i	i	83*	i	i	71*	64*
CCOc1ncccc1C(=O)Nc1ccc(C)cn1	0	-6	0	-9	-2	·	·

Compound activity deposited in PubChem by The Scripps Research Institute Molecular Screening Center.
